This experiment concerns Trypanosoma brucei. Briefly: Trypanosoma brucei 72 hour study. Set-up: scale not given: in the data most compounds retested in dose-response had high values. The class given is functional, organism-based.

Screen size: about 66,000 compounds; about 960 (1.5%) showed an effect of 50% or more. Shown is part of a subset that was picked to be rich in strong results.

Consider `CC1=N[C@@]2(CC[C@@H]3CN(Cc4ccccc4)C[C@@H]32)C(=O)N1CC1CC1.O=C(O)C(F)(F)F`, for which the “Percent Effect” value (30.3 µM, […]) was -40.35%.
For `CCCn1cc(-c2cc(-c3cc(CC)n[nH]3)c(C#N)c(N)n2)c(C)n1`, the “Percent Effect” value (30 µM, 30.03 µM) was determined as 41.43%.
With `CN(C)C(=O)c1cccc(NC(=O)N(CCO)Cc2ccsc2)c1`, the “Percent Effect” value (30 µM, 30.03 µM) is -3.434%.
Turning to `CCN1CCC2(C1)CN(S(=O)(=O)c1cn(C)cn1)C2.O=C(O)C(F)(F)F.O=C(O)C(F)(F)F`, for the setting “30.3 µM, […]”, the “Percent Effect” value is -6.671%.
`O=C(NCCN1CCCC1)c1cc2c(s1)CCN2C(=O)c1ccccc1`: the “Percent Effect” value (30.3 µM, […]) was -8.761%.
As for `Cc1ccc(CN(CCCn2ccnc2)Cc2[nH]cnc2C)s1.O=C(O)CC(O)(CC(=O)O)C(=O)O`, the “Percent Effect” value (30.3 µM, […]) is 19.63%.
Take `Cc1cnn(CCNCc2nc(Cc3ccccc3)no2)c1`: where the note is “30 µM, 30.03 µM”, the “Percent Effect” value is -8.184%.
Regarding `O=C(c1cnn(-c2ccccc2F)c1)N1CCN(CCO)CC1`, under “30 µM, 30.03 µM”, the “Percent Effect” value is 1.358%.
With `COc1ccccc1CC1CCCN(CC(N)=O)C1` (configuration not stated), the “Percent Effect” value (30 µM, 30.03 µM) was -11.23%.
For `COc1ccc(Cl)cc1C(C(=O)O)N1CCSCC1` (configuration not stated), the “Percent Effect” value (30.3 µM, […]) is given as -71.2%.
As to `Cc1noc([C@]23COC[C@H]2CN(C(=O)CN(C)C)C3)n1.O=C(O)C(F)(F)F`, where the note is “30.3 µM, […]”, the “Percent Effect” value came out at 106.1%.
The same measure, in the same setting: under `COc1cc(C(=O)NC(C)c2cccs2)cc2c1OCCO2` (configuration not stated) stands 6.204%; under `CCn1c(CN2CCC(O)(c3ccc4c(c3)OCO4)CC2)cnc1SC.O=C(O)CC(O)(CC(=O)O)C(=O)O`, -5.268%.
In the case of `CC(=O)NCc1nc(CCOc2ccc(Cl)cc2)no1`, the “Percent Effect” value (30 µM, 30.03 µM) is reported as -81.13%.
Consider `CC(C)NC(=O)N1CC(=O)c2sc(NC3CCCCC3)nc2C1`, for which the “Percent Effect” value (30.3 µM, […]) worked out at -21.05%.
Consider `Cn1cc(-c2ncc(C(=O)NCCCn3ccccc3=O)s2)cn1`, for which the “Percent Effect” value (30 µM, 30.03 µM) worked out at 73.43%.
`CCN1CCC(NC(=O)c2ccc(F)cc2I)CC1`: where the note is “30 µM, 30.03 µM”, the “Percent Effect” value is recorded as 29.33%.
The same measure, in the same setting: to `Cc1cccc(N2CCC3(CCN(C(=O)c4cccnc4)CC3)C2)n1.O=C(O)C(F)(F)F.O=C(O)C(F)(F)F` belongs 38.81%.
For `COc1cccc(CN2CCCCC2c2n[nH]cc2-c2cc(C)no2)c1.Cl` (configuration not stated), where the note is “30.3 µM, […]”, the “Percent Effect” value is on record as 52.03%.
For the molecule `CCC1(O)CCCN(c2nc(-c3ccccn3)nc3c2c(C)nn3C)C1` (configuration not stated), the “Percent Effect” value (30 µM, 30.03 µM) was 51.81%.
Take `Fc1cccc(N2CCCC3(CN(Cc4ccccn4)CCO3)C2)c1.O=C(O)C(F)(F)F.O=C(O)C(F)(F)F.O=C(O)C(F)(F)F` (configuration not stated): the “Percent Effect” value (30.3 µM, […]) is recorded as 1.036%.
For `COCC1N(S(=O)(=O)c2cn(C)cn2)[C@H]2CC[C@]1(O)CC2` (some centres not stated), the “Percent Effect” value (30.3 µM, […]) is listed as -23.23%.
In the case of `CC1CN(C)c2ccccc2CN1CCn1cncn1` (configuration not stated), for the setting “30 µM, 30.03 µM”, the “Percent Effect” value was -41.9%.
On to `O=C(Nc1ccncc1)N(CCO)Cc1ccsc1`, for which, where the note is “30.3 µM, […]”, the “Percent Effect” value is 7.021%.
`CN(CCO)CC1COCCN1C(=O)CCC1CCCC1.O=CO` (configuration not stated): under “30 µM, 30.03 µM”, the “Percent Effect” value was -33.47%.
Same read-out and setting: under `O=C1CCC2(CCN(Cc3cscn3)CC2)CN1[C@H]1CC[C@H](O)CC1` stands -1.213%; under `CN(C)S(=O)(=O)c1ccc(-c2nc(C#N)c(NC(C)(C)C)o2)o1.Cl`, 94.64%; under `COCCn1ccc2cc(NC(C)=O)ccc21`, 20.32%.
Take `COCCN1CCC(CNC(=O)C2(c3cccc(Cl)c3)CC2)C1` (configuration not stated): the “Percent Effect” value (30.3 µM, […]) was 10.42%.
On to `CC(C)CN1CCC(NC(=O)c2ccc(F)cc2I)CC1`, for which the “Percent Effect” value (30 µM, 30.03 µM) is given as 77.98%.
Turning to `C/N=C1\c2cc3cc(OC)ccc3n2CCN1C.Cl`, the “Percent Effect” value (30 µM, 30.03 µM) is listed as -36.23%.
For `CN(C)[C@@H]1CN(C(=O)CCc2ccccc2)[C@@H]2CCCO[C@H]12.O=C(O)C(F)(F)F`, the “Percent Effect” value (30.3 µM, […]) was -48.96%.
Still for that read-out and setting: to `CC(=O)N1CCN(Cc2ccco2)CC2(CC(=O)N(C)C2)C1.O=C(O)C(F)(F)F` (configuration not stated) belongs -65.74%; to `Cc1ncccc1OC1(C(=O)NCCNc2ccccc2)CCNCC1`, 0.199%.
On to `COc1ccc(C2(NCc3c(C)nc4c(C)cccn34)CCCC2)cc1.O=C(O)CC(O)(CC(=O)O)C(=O)O`, for which the “Percent Effect” value (30.3 µM, […]) worked out at -8.607%.
The same measure, in the same setting: under `O=C1CN(C(=O)c2ccc(F)cc2)CC(O)CN1Cc1cccs1` (configuration not stated) stands 5.097%.
`Cc1occc1C(=O)N1CCn2c(COCC3CC3)cnc2C1C` (configuration not stated): the “Percent Effect” value (30 µM, 30.03 µM) is recorded as 51.37%.
As for `Cc1nc(CN2C(=O)C[C@@H]3[C@@H]2CCN3S(C)(=O)=O)cs1`, the “Percent Effect” value (30 µM, 30.03 µM) was -13.69%.
As for `Cc1cc(O)c(OCC(=O)/N=c2\[nH]c(C)cs2)cn1`, the “Percent Effect” value (30 µM, 30.03 µM) is listed as -14.8%.
On the same count and under the same terms, to `O=C(O)c1ccccc1-c1c(-c2ccccc2)ncn1CC1CCCO1` (configuration not stated) belongs -42.19%; to `COCCNC(=O)c1cc2c(s1)CCN2C(=O)c1ccccc1`, 61.44%.
Turning to `Cl.OC1(Cn2ccc3ncccc32)CCN(Cc2ccccc2F)CC1`, the “Percent Effect” value (30.3 µM, […]) was 12.85%.
Still for that read-out and setting: to `CCOC(=O)[C@@H]1[C@@H](OC)C(=O)N(C)C12CCN(C(=O)C(CC)CC)CC2` belongs 47.28%.
Take `CS(=O)(=O)NCc1cnc2n1CCN(Cc1cccnc1)CC2.O=C(O)C(F)(F)F.O=C(O)C(F)(F)F`: for the setting “30 µM, 30.03 µM”, the “Percent Effect” value was -10.23%.
As for `Cn1ncc2c(N3CC(N4CCCCC4)C3)nc(C3CCCC3)nc21`, the “Percent Effect” value (30 µM, 30.03 µM) is -31.56%.
As for `Cc1cc(=O)[nH]c(-n2nc(-c3ccccc3)cc2N)n1`, the “Percent Effect” value (30 µM, 30.03 µM) is recorded as -3.849%.
On to `COCCNC(=O)[C@H]1CN(Cc2csc(C)n2)C[C@H]2OCC[C@@H]12.O=C(O)C(F)(F)F.O=C(O)C(F)(F)F`, for which the “Percent Effect” value (30 µM, 30.03 µM) was -11.19%.
Same read-out and setting: to `Cc1nnsc1C(=O)NCc1nn(C)c2c1CCCC2` belongs 10.26%.
Consider `O=C(c1ccc[nH]1)N1CCn2cc(Cn3cncn3)nc2C1`, for which the “Percent Effect” value (30 µM, 30.03 µM) was -19.87%.
Regarding `CC(C)c1cc(=O)[nH]c(C(C)(C)N)n1.Cl`, the “Percent Effect” value (30 µM, 30.03 µM) is given as -29.56%.
`COCCn1cc(NC(=O)NCC(c2cccc(F)c2)N(C)C)cn1` (configuration not stated): the “Percent Effect” value (30.3 µM, […]) is given as 9.218%.
Turning to `Cn1cccc1C(O)CNS(=O)(=O)c1ccccc1Br` (configuration not stated), for the setting “30.3 µM, […]”, the “Percent Effect” value is on record as 101.8%.
As to `Cc1ccc2c(c1)CN(C(=O)c1cccnc1)C(CN(C)C)CO2.Cl` (configuration not stated), under “30.3 µM, […]”, the “Percent Effect” value is -3.741%.
`C1CC(N2Cc3nnn(CC4CC4)c3C(COCC3CC3)C2)C1.O=C(O)C(F)(F)F` (configuration not stated): the “Percent Effect” value (30.3 µM, […]) came to -49.13%.
Take `CCNC(=O)[C@@H]1C[C@@H](N)CN1Cc1ccc(Sc2ccc(C)cc2)o1`: the “Percent Effect” value (30.3 µM, […]) is recorded as 100.1%.
With `Cc1cc(CN2CCC(CNS(=O)(=O)c3ccc(C)s3)CC2)c(C)o1`, the “Percent Effect” value (30.3 µM, […]) is listed as -7.383%.
Take `NC(=O)NC(=O)CCN(Cc1ccccc1)CC1CCOCC1`: the “Percent Effect” value (30 µM, 30.03 µM) was -38.3%.

Source of the values: ChEMBL document CHEMBL3988442, “University of Dundee, Small-Polar-MMV Screening Library” (2021).
